This is a sample that favours compounds with a hit; in the whole collection about 3.5% have one here.
TEAD-YAP inh – TEAD-YAP interaction inhibition; HEK-TIYL cells, TEAD-Gal4/YAP UAS-luciferase luminescence; inhibition, % at 9.12 µM; 640,000 compounds, 1.4% hits; AID 1259422; in the data active = inhibition above about 32%;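 also: 0% = median of test compound wells and 100% = reference inhibitor wells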
GPR151 ag – activates the human receptor GPR151. PathHunter beta-arrestin GPR151 cells, luminescence. activation, % at 11.2 µM. Q8TDV0. 650,000 compounds, 1% hits. AID 1508602; in the data active = activation above about 4.9%;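 also: 0% = median of compound wells and 100% = cells with positive control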
MITF inh – blocks human microphthalmia-associated transcription factor. AlphaScreen MITF homodimerization, bead proximity signal. inhibition, % at 2.6 µM. 650,000 compounds, 0.91% hits. AID 1259374; in the data active = inhibition above about 50%;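 also: 0% = vehicle wells with protein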
FBW7 act – activators of human E3 ligase FBW7; normalized activity (activation), % at 26.1 µM; AID 1259310; AlphaScreen FBW7–phospho-cyclin E peptide binding, activator screen; 650,000 compounds, 0.13% hits; in the data active = normalized activity above about 1.9%;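 also: purified mutant Fbw7 with reduced substrate affinity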
Target sequence (Q969H0 whole entry, looked up): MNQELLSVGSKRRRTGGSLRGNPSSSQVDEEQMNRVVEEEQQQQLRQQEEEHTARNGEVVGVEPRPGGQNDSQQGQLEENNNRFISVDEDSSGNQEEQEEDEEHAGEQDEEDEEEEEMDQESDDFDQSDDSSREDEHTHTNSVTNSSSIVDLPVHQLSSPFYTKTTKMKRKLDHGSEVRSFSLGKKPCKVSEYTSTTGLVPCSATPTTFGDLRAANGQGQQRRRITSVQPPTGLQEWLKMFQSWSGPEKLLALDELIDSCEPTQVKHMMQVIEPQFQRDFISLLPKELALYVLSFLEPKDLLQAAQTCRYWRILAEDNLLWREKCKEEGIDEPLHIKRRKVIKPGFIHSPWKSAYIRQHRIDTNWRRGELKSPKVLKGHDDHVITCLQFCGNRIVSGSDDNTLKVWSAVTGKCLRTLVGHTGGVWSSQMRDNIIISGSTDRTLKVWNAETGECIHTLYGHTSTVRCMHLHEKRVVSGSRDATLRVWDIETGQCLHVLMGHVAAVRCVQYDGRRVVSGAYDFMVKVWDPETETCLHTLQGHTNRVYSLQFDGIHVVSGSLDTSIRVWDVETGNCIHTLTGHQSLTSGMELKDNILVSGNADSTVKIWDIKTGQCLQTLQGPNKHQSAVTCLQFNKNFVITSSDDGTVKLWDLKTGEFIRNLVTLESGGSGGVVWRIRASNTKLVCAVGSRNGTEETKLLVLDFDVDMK
MITF inh conf – confirmation of human MITF inhibitors; AlphaScreen MITF homodimerization, biotin/His-MITF beads; 4,700 compounds, 16% hits; shares compounds with MITF inh; inhibition, % at 2.6 µM;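 active = inhibition above a cutoff derived from the DMSO control wells, cut at about 28% in these data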;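 also: 0% = MITF dimer wells with DMSO only; inhibitors lower the bead chemiluminescence by keeping MITF from dimerizing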
AlphaScreen DR – optically interferes with AlphaScreen signal in dose response; AID 1259373; IC50, µM; shares compounds with MITF inh; AlphaScreen optical interference counterscreen, cell-free; 480 compounds, 6% hits; call rule not given here
AS interf ctr – AlphaScreen optical interference, counter-screen | shares compounds with MITF inh | LysRS AlphaScreen counterscreen, signal interference, triplicate | inhibition, % at 2.6 µM | 4,700 compounds, 7.6% hits | AID 1259376;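 active = inhibition above a cutoff derived from the DMSO control wells, cut at about 30% in these data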
Numbers without * were called inactive; nt = no result shown.

SMILES | TEAD-YAP inh | GPR151 ag | MITF inh | FBW7 act | MITF inh conf | AS interf ctr | others
COc1cccc(-c2nnc3n2N=C(c2ccc(Br)cc2)CS3)c1 | -0.4 | 1.3 | -0.4 | 0.3 | nt | nt
O=C(CSc1nnnn1C1CCCCC1)c1ccccc1 | -1.2 | 0.0 | 5.5 | 0.1 | nt | nt
COc1cc(OC)c(OC)cc1CN1CCN(Cc2ccccc2C)CC1 | 1.0 | 1.0 | 74.5* | 0.1 | -12.8 | 3.1
CCN(CC)C(=O)C1CCCN(C(=O)c2ccc(N3CC4CC(C3)c3cccc(=O)n3C4)c(NC(=O)c3cc(OC)cc(OC)c3)c2)C1 (stereo unspecified) | 0.3 | -0.3 | 14.4 | 0.2 | nt | nt
CCC(c1nnnn1C(C)(C)C)N1CCN(c2ccc(F)cc2)CC1 (stereo unspecified) | -5.2 | -0.3 | -9.4 | -0.1 | nt | nt
COc1ccccc1/C=C/CN1CC(C)OC(C)C1 (stereo unspecified) | 2.1 | 2.9 | 52.9* | 0.2 | -0.1 | -2.5
COc1ccccc1CCNC(=O)NC1CC(=O)N(c2cccc(F)c2)C1 (stereo unspecified) | -9.1 | 0.4 | -1.1 | 0.1 | nt | nt
CCCCOc1ccc(NC(=O)CN2CCN(C(C)=O)CC2)cc1 | -4.0 | 2.8 | 66.0* | 0.0 | 13.6 | 14.5
Cc1nc2ccccc2n1CC1CCN(C(=O)CN2C(=O)CCC2=O)CC1 | -2.3 | 0.4 | 64.8* | -0.4 | 5.0 | 21.8
Oc1c(Cl)cc(CN2CCCCC2)c2cccnc12 | 83.2* | 1.2 | 109.7* | -1.0 | 109.7* | 100.6*
c1nc(NCCN2CCOCC2)c2c3c(sc2n1)CCCC3 | -5.9 | 0.9 | -3.6 | -0.2 | nt | nt
O=C1C(N2CCCCC2)=C(N2CCOCC2)C(=O)c2ccccc21 | 9.9 | 0.0 | 4.6 | -0.1 | nt | nt
C1=CC2CC1CC2CN1CCN(Cc2ccccn2)CC1 (stereo unspecified) | -3.5 | -1.0 | 73.7* | -0.1 | 13.2 | 23.1
Cc1cccc(NC(=O)CC2Sc3ccc(C(F)(F)F)cc3NC2=O)c1C (stereo unspecified) | 3.5 | 0.0 | 65.7* | -0.2 | 4.1 | -6.7
CC(C)NC(=O)c1cc2n(n1)C(C(F)(F)F)CC(c1ccc(Cl)cc1)N2 (stereo unspecified) | 3.0 | -1.7 | 2.2 | 0.5 | nt | nt
CCCC1(C(=O)OCC)NC(c2ccccc2F)C2C(=O)N(c3ccc(F)cc3)C(=O)C21 (stereo unspecified) | 12.1 | -0.6 | 7.5 | 0.1 | nt | nt
CCOc1ccccc1CN(CCc1ccc2c(c1)OCO2)Cc1cccnc1 | -7.0 | 0.4 | 78.1* | 0.4 | 4.9 | 10.9
CCCCOCCCNC(=O)c1c(OC)cccc1OC | -5.2 | 0.8 | 4.3 | 0.0 | nt | nt
COc1ccccc1COCC(O)CNC(C)(C)C (stereo unspecified) | 10.2 | 0.8 | 38.5 | -0.1 | nt | nt
c1ccc(-c2cc(N3CCOCC3)nc(-c3ccccn3)n2)nc1 | 45.2* | -0.8 | 113.2* | -1.0 | 116.6* | 100.3*
CCC[C@@H]1NC(=O)[C@H]2CN(Cc3cnn(-c4ccccc4OC)c3)CCN2C1=O | -1.8 | 1.1 | 51.3* | 0.6 | -2.9 | -1.8
COc1ccccc1COCC(O)CNCCCN1CCOCC1 (stereo unspecified) | 9.1 | 0.7 | 62.4* | 0.0 | 1.8 | -1.4
COCCOC(=O)C1=C(C)NC(=O)NC1c1c(OC)ccc2ccccc12 (stereo unspecified) | -0.6 | -1.2 | 9.9 | 0.6 | nt | nt
COc1ccccc1N1CCN(Cc2cccc(OC)c2OC)CC1 | 6.8 | 0.2 | 23.1 | 0.6 | nt | nt
N#Cc1c(N)nc(SCC(N)=O)c(C#N)c1-c1ccccc1Cl | -11.7 | 2.3 | 84.9* | 0.2 | 2.6 | 4.7
COc1ccc(C(=O)n2nc(-c3ccco3)nc2N)cc1 | -1.1 | -0.5 | 80.0* | -0.5 | 77.7* | 48.7*
CCCCc1ncc(CN2CCC3(CCC(CNC(=O)c4ccccc4)O3)CC2)[nH]1 (stereo unspecified) | -5.9 | 2.9 | 84.1* | -0.2 | 0.3 | 1.9
Cc1ccc(Nc2nc(NCCN3CCOCC3)nc3nccnc23)cc1C | -8.5 | -2.1 | 61.3* | 0.6 | -6.8 | -4.1
CC(=O)NNC(=O)CSc1nnnn1C1CCCCC1 | -5.1 | -0.6 | 76.3* | -0.1 | 6.9 | 14.9
O=C(CCn1c(=O)[nH]c2ccccc21)NCC1Cc2cccc(-c3cnccn3)c2O1 (stereo unspecified) | -11.6 | 1.2 | -2.1 | -0.1 | nt | nt
